The results in this text go back to PubChem BioAssay (EPA / NIEHS).

Structures are written as SMILES. The source made the active and inactive calls. Rule for the calls: active = hit-call score of the fitted dose curve at least 0.9, where 1 is the maximum; inactive = score below 0.9.

Read-out in assay [1]: C-C motif chemokine 2 (Homo sapiens) (UniProt P13500)
The assay is described as follows: BSK_KF3CT_MCP1: BioMAP Diversity Plus: KF3CT Assay for Monocyte Chemoattractant Protein 1 (MCP1/CCL2) Biomarker Activity (AID 2283073). Particulars: primary human keratinocytes with fibroblasts; actives raise or lower the signal. The method, boiled down: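 Human keratinocyte plus foreskin fibroblast primary co-culture exposed to chemical for 24 h. MCP-1 levels measured by ELISA. Bidirectional curve fitting relative to DMSO negative control as baseline.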

Read-out in assay [2]: Matrix Metallopeptidase 9 (MMP9), MMP9 (gene 4318)
The assay is described as follows: BSK_KF3CT_MMP9: BioMAP Diversity Plus: KF3CT Assay for Matrix Metallopeptidase 9 (MMP9) Biomarker Activity (AID 2283074).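 For AC50: MMP9 protein level quantified by ELISA in the co-culture.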 The note with it: primary human keratinocytes with fibroblasts; actives raise or lower the signal. In outline: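 Keratinocyte plus foreskin fibroblast human primary skin co-culture was dosed with chemical and MMP-9 was quantified by ELISA 24 h later. Bidirectional curve fitting used DMSO as negative control and activity baseline.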

Read-out in assay [3]: urokinase plasminogen activator (uPA), PLAU (gene 5328)
The assay is described as follows: BSK_KF3CT_uPA: BioMAP Diversity Plus: KF3CT Assay for urokinase plasminogen activator (uPA) Biomarker Activity (AID 2283075). Particulars: primary human keratinocytes with fibroblasts; actives raise or lower the signal. The method, boiled down: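 Human keratinocyte plus foreskin fibroblast primary co-culture exposed to chemical for 24 h. uPA levels were quantified by ELISA, and activity was fitted bidirectionally against a DMSO negative-control baseline.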

Read-out in assay [4]: CD40, CD40 (gene 958)
Description: BSK_LPS_CD40: BioMAP Diversity Plus: LPS Assay for CD40 Biomarker Activity (AID 2283076). Particulars: primary human HUVEC with PBMC; actives raise or lower the signal. In outline:
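Primary human umbilical vein endothelial cells co-cultured with peripheral blood mononuclear cells, LPS-stimulated, were dosed with chemical and read 24 h later. CD40 levels were measured by ELISA and fitted bidirectionally against DMSO as negative control and baseline.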

Read-out in assay [5]: E-selectin (Homo sapiens) (UniProt P16581)
The assay is described as follows: BSK_LPS_Eselectin: BioMAP Diversity Plus: LPS Assay for Eselectin Biomarker Activity (AID 2283077). Particulars: primary human HUVEC with PBMC; actives raise or lower the signal. The method, boiled down: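 Human umbilical vein endothelial cells co-cultured with peripheral blood mononuclear cells under LPS stimulation; E-selectin measured by ELISA 24 h after chemical dosing. Activity fitted bidirectionally against DMSO as negative control and baseline.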

Read-out in assay [6]: Interleukin-8 (IL8), CXCL8 (gene 3576)
The assay is described as follows: BSK_LPS_IL8: BioMAP Diversity Plus: LPS Assay for Interleukin-8 (IL8) Biomarker Activity (AID 2283078). Particulars: primary human HUVEC with PBMC; actives raise or lower the signal. In outline: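 Human umbilical vein endothelial cells co-cultured with PBMC were stimulated with LPS; IL-8 levels were measured by ELISA 24 h after chemical dosing. Activity was fitted bidirectionally against DMSO as negative control and baseline.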

A short description of assay [7]: BSK_LPS_SRB: Viability Assessment in the BioMAP Diversity Plus: LPS Assay (AID 2283079).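 Note: total protein by sulforhodamine B absorbance as a cytotoxicity measure; measured one day after compound addition; fitted in both directions against DMSO so loss or gain of signal counts.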 Particulars: primary human HUVEC with PBMC. The method, boiled down: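 Human umbilical vein endothelial cells co-cultured with PBMC (LPS system) were dosed for 24 h. Total protein was stained with 0.1% sulforhodamine B after 10% TCA fixation, read at 560 nm, and fitted bidirectionally against DMSO baseline.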

Read-out in assay [8]: Interleukin-1 alpha (IL1a), IL1A (gene 3552)
Description: BSK_LPS_IL1a: BioMAP Diversity Plus: LPS Assay for Interleukin-1 alpha (IL1a) Biomarker Activity (AID 2283080). Particulars: primary human HUVEC with PBMC; actives raise or lower the signal. The method, boiled down: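 Human umbilical vein endothelial cells co-cultured with peripheral blood mononuclear cells were LPS-stimulated and exposed to test chemicals for 24 h. IL-1 alpha was quantified by ELISA, with bidirectional curve fitting against DMSO as the negative control and baseline.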

Read-out in assay [9]: Monocyte Chemoattractant Protein-1 (MCP1), CCL2 (gene 6347)
The assay is described as follows: BSK_LPS_MCP1: BioMAP Diversity Plus: LPS Assay for Monocyte Chemoattractant Protein-1 (MCP1) Biomarker Activity (AID 2283081).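 For AC50: co-culture stimulated with LPS; secreted MCP-1 protein quantified by ELISA in culture supernatant.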 Particulars: primary human HUVEC with PBMC; actives raise or lower the signal. The method, boiled down: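 HUVEC plus PBMC co-culture (human primary cells, LPS system) exposed to test chemical for 24 h; MCP-1 measured by ELISA. Bidirectional curve fitting against DMSO baseline; parallel SRB total-protein staining flags overt cytotoxicity.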

Assay [10] is described as follows: BSK_LPS_PGE2: BioMAP Diversity Plus: LPS Assay for Prostaglandin E2 (PGE2) Biomarker Activity (AID 2283082). Particulars: primary human HUVEC with PBMC; actives raise or lower the signal. The method, boiled down:
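LPS-activated HUVEC/PBMC co-culture; cmpd dosed, 24 h; PGE2 by ELISA; bidirectional fit vs DMSO; SRB (0.1%, TCA-fixed, 560 nm) in parallel plates for overt cytotox.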

Read-out in assay [11]: Macrophage colony-stimulating factor (MCSF), CSF1 (gene 1435)
Description: BSK_LPS_MCSF: BioMAP Diversity Plus: LPS Assay for Macrophage colony-stimulating factor (MCSF) Biomarker Activity (AID 2283083). Particulars: primary human HUVEC with PBMC; actives raise or lower the signal. The method, boiled down: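 Human umbilical vein endothelial cells co-cultured with peripheral blood mononuclear cells were exposed to compound for 24 h. M-CSF levels were measured by ELISA, and bidirectional curve fitting used DMSO as the negative control and baseline.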

Read-out in assay [12]: Tissue Factor, F3 (gene 2152)
The assay is described as follows: BSK_LPS_TissueFactor: BioMAP Diversity Plus: LPS Assay for Tissue Factor Biomarker Activity (AID 2283084). The note with it: primary human HUVEC with PBMC; actives raise or lower the signal. The method, boiled down:
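Human umbilical vein endothelial cells co-cultured with peripheral blood mononuclear cells were dosed and stimulated with LPS. Cell-surface CD142 was quantified by ELISA at 24 h. Activity was fitted bidirectionally against DMSO baseline.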

Read-out in assay [13]: Tumor necrosis factor (Homo sapiens) (UniProt P01375)
The assay is described as follows: BSK_LPS_TNFa: BioMAP Diversity Plus: LPS Assay for Tumour Necrosis Factor alpha (TNFa) Biomarker Activity (AID 2283085). The note with it: primary human HUVEC with PBMC; actives raise or lower the signal. The method, boiled down:
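Read-out is ELISA of TNFa in primary human endothelial cell–PBMC co-cultures at 24 h after compound. Activity in either direction was fitted against DMSO.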

Read-out in assay [14]: Vascular cell adhesion molecule 1 (VCAM1), VCAM1 (gene 7412)
The assay is described as follows: BSK_LPS_VCAM1: BioMAP Diversity Plus: LPS Assay for Vascular cell adhesion molecule 1 (VCAM1) Biomarker Activity (AID 2283086). Particulars: primary human HUVEC with PBMC; actives raise or lower the signal. In outline: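 HUVEC + PBMC co-culture, LPS system; compound 24 h; VCAM-1 by ELISA; bidirectional fit vs DMSO control; parallel SRB (0.1%, TCA-fixed, 560 nm) for cytotoxicity.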

Read-out in another assay: CD38, CD38 (gene 952)
The assay is described as follows: BSK_SAg_CD38: BioMAP Diversity Plus: SAg Assay for CD38 Biomarker Activity (AID 2283087). The note with it: primary human HUVEC with PBMC; actives raise or lower the signal. The method, boiled down:
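Human HUVEC plus PBMC co-culture stimulated with superantigen; CD38 measured by ELISA 24 h after chemical dosing. Fluorescence read-out, bidirectional fit against DMSO; cytotoxicity tracked in parallel by SRB and Alamar Blue.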

Read-out in assay [15]: CD40, CD40 (gene 958)
Description: BSK_SAg_CD40: BioMAP Diversity Plus: SAg Assay for CD40 Biomarker Activity (AID 2283088). The note with it: primary human HUVEC with PBMC; actives raise or lower the signal. In outline:
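Human umbilical vein endothelial cells co-cultured with PBMC; CD40 levels measured by ELISA with fluorescence read-out 24 h after chemical dosing. Gain or loss of signal fitted bidirectionally against DMSO baseline.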

Read-out in another assay: CD69, CD69 (gene 969)
Description: BSK_SAg_CD69: BioMAP Diversity Plus: SAg Assay for CD69 Biomarker Activity (AID 2283089).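 For AC50: cell surface CD69 protein quantified by ELISA with fluorescence detection.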 The note with it: primary human HUVEC with PBMC; actives raise or lower the signal. The method, boiled down: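 Endothelial/PBMC co-culture; chemical added; 24 h incubation; CD69 ELISA with fluorescence detection; bidirectional fit vs DMSO.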

Read-out in assay [16]: Monocyte Chemoattractant Protein-1 (MCP1), CCL2 (gene 6347)
Description: BSK_SAg_MCP1: BioMAP Diversity Plus: SAg Assay for Monocyte Chemoattractant Protein-1 (MCP1) Biomarker Activity (AID 2283090). The note with it: primary human HUVEC with PBMC; actives raise or lower the signal. The method, boiled down:
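MCP-1 levels in the endothelial–PBMC SAg co-culture were quantified by ELISA at 24 h post-dosing; both increases and decreases versus DMSO scored. Cytotoxicity monitored by SRB total protein in parallel cultures.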

Read-out in assay [17]: E-selectin (Homo sapiens) (UniProt P16581)
Description: BSK_SAg_Eselectin: BioMAP Diversity Plus: SAg Assay for Eselectin Biomarker Activity (AID 2283091). The note with it: primary human HUVEC with PBMC; actives raise or lower the signal. The method, boiled down:
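HUVEC co-cultured with PBMC, compound dosed then read at 24 h; E-selectin measured by ELISA. Activity fitted bidirectionally against DMSO as negative control and baseline.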

Sequence of Tumor necrosis factor (Homo sapiens) (P01375 whole entry, looked up): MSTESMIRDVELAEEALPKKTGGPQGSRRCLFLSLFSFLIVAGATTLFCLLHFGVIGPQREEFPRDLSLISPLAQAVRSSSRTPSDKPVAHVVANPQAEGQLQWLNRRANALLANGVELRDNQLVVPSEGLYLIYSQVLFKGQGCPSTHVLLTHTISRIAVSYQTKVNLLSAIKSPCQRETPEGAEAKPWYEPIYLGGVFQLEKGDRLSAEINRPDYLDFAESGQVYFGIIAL
Sequence of E-selectin (Homo sapiens) (P16581 whole entry, looked up): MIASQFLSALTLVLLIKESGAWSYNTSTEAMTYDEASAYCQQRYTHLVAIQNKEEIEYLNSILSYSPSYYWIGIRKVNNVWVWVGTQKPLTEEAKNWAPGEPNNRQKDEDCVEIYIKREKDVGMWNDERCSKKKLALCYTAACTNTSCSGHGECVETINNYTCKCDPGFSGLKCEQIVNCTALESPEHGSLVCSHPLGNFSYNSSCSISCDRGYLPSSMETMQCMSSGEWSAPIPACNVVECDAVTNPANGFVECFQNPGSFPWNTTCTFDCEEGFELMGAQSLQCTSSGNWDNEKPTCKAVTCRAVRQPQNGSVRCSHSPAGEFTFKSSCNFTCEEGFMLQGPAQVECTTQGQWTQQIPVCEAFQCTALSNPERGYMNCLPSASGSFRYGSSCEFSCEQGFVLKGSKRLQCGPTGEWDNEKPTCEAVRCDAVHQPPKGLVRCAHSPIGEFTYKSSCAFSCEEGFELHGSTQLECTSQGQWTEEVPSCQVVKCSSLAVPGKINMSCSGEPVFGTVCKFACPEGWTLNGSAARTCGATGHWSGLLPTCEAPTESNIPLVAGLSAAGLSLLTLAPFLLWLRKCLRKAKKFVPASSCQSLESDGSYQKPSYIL

On to `CC(C)(c1cc(Br)c(O)c(Br)c1)c1cc(Br)c(O)c(Br)c1`, for which the AC50 in [1] is 4.16 µM (active); in assay [2], 3.69 µM (active); in assay [3] it was 3.65 µM (active); with CD40, CD40 (gene 958) [4] it was 24.1 µM (active); in [5], 28.7 µM (active); in [6] it was 30.3 µM (active). Also, the AC50 is 29.8 µM (active) in [7]; 29.9 µM (active) in assay [8]; 29.1 µM (active) in [9]; 23.5 µM (active) in assay [11]; 30.1 µM (active) in assay [12]; 19.1 µM (active) in assay [13]. The AC50 was 26.7 µM (active) in [14]; 27.9 µM (active) in the assay with CD38, CD38 (gene 952); 23 µM (active) in the assay with CD40, CD40 (gene 958) [15]; 28.4 µM (active) in the assay with CD69, CD69 (gene 969); 29 µM (active) in assay [16]; 22.1 µM (active) in assay [17]. In addition, the outcome in assay [10] was inactive.
Regarding `Cc1cn([C@H]2C[C@H](N=[N+]=[N-])[C@@H](CO)O2)c(=O)[nH]c1=O`, the outcome in [1] was “inactive”; in assay [2], “inactive”; in assay [3] it was “inactive”; in the assay with CD40, CD40 (gene 958) [4], “inactive”; in assay [5], “inactive”; in [6], “inactive”. For the same compound, the result in [7], in assay [8], in [9], in assay [10], in assay [11] and in [12] was inactive. The outcome in assay [13] is “inactive”; in assay [14] it was “inactive”; in the assay with CD40, CD40 (gene 958) [15], “inactive”; with CD69, CD69 (gene 969), “inactive”; in assay [16] it was “inactive”; in assay [17] it was “inactive”.
With `CCN(CC)C(=O)c1cc(S(=O)(=O)Cc2ccccc2)c(N2CCC(c3ccccc3)CC2)cc1N(CC)CCN(C)C`, the outcome in assay [1], in [3] and in [10] was inactive. Further, the AC50 in assay [2] is 24 µM (active); in assay [5], 27.6 µM (active); in [6], 18.7 µM (active); in assay [7], 10.5 µM (active); in [8], 8.53 µM (active); in assay [9] it was 19.5 µM (active). Besides, the AC50 in assay [11] is 11.8 µM (active); in assay [12] it was 33.5 µM (active); in [13], 12.4 µM (active); in [14], 11.5 µM (active); with CD40, CD40 (gene 958) [15] it was 10.4 µM (active); with CD69, CD69 (gene 969), 9.82 µM (active). The AC50 in [16] is 11.8 µM (active); in assay [17], 11.4 µM (active).

The term AC50 denotes the concentration giving half of the maximal activity seen.
